This is an account of results in PubChem BioAssay AID651661 (Broad Institute, 2012).

The term inhibition denotes the change of the read-out against control, counted positive when it falls.

Where “and” joins values, the source holds several entries; their conditions need not be identical. Equal entries are not always repeated. Out of some 350,000 compounds screened, about 2,300 (0.66%) were called active. The sample holds actives, similar compounds and a random draw of the others, so the mix is not that of the screen. Unmarked numbers belong to inactive results.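 How the source made its calls: active means mean inhibition of at least 50% after viability correction, with every replicate also passing that limit; inconclusive means mean reaches 50% but only one of two replicates passes; inactive means the rest.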

This assay is described as follows: blockers of EWS/Fli transcriptional output – A673 cells, NR0B1 luciferase, luminescence, MLPCN library, primary screen (AID 651661).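 Further: firefly luciferase signal divided by Alamar Blue viability fluorescence both relative to DMSO.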 The settings on record: A673 NR0B1-luciferase reporter, viability-normalised; at 12.6 µM; active compounds read high. A general note: In a reporter assay the amount or activity of a reporter protein is the signal.
For `C[C@]12CC[C@H](O)C[C@H]1CC[C@@H]1C2CC[C@]2(C)[C@@H](C3=CC(=O)OC3)[C@@H](O)C[C@]12O` (stereo not given in full), the inhibition was 64.9% (active).
The result for `O=C(NCC1=C(c2ccc3ccccc3c2)C[C@@H]2CC[C@H]1N2Cc1ccco1)c1cccs1` reads 2.23%.
Next, `O=C(O)[C@@H]1[C@@H](CO)[C@@H]2Cn3c(ccc(-c4ccccc4F)c3=O)[C@H]1N2C(=O)c1cccnc1`: -3.75%; `O=C1NC(=O)N(CCc2ccc(F)cc2)C(=O)/C1=C/C=C/c1ccccc1`: 66.1% (active).
The result for `Cc1cc(N2CCNC[C@@H]2C)ccc1N1CC[C@H](O)C1` reads -8.38%; that for `O=c1[nH]c2ccccc2n1C1CCN(C(c2ccnc3ccccc23)c2nnnn2Cc2ccccc2)CC1` (stereo not given), 6.09%.
On to `Brc1ccc2c(c1)CNCc1cnnn1-2`, for which the inhibition is -10.6%.
The result for `O=c1[nH]c2ccccc2n1C1CCN(C(c2ccccc2)c2nnnn2Cc2ccccc2)CC1` (stereo not given) reads 21.9%.
Next, `COC(=O)C[C@@H]1CC[C@@H]2NC[C@@H](O)COC[C@H]2O1`: -11.3%; `COC1C(O)C(C)OC(OC2CCC3(C=O)C(CCC4C3CCC3(C)C(C5=CC(=O)OC5)CCC43O)C2)C1O` (stereo not given): 61.9% (active).
The result for `C[C@]12CCC3C(CC[C@H]4C[C@@H](O)CC[C@]34C)C1C[C@@H](O)[C@H]2O` (stereo not given in full) reads 0.611%; that for `O=C(NC[C@@H]1CC[C@H]2NC[C@H]2O1)C1CCCC1`, -22.4%.
`C[C@@H]1CN([C@H](C)CO)C(=O)CCCn2cc(nn2)CO[C@@H]1CN(C)C(=O)Oc1cccc2ccccc12`: the inhibition is 4.15%.
The result for `CC1C(=O)OC2CCN3CC=C(COC(=O)C(C)(O)C1(C)O)C23` (stereo not given) reads 0.572%.
As for `OC[C@@H]1[C@H]2c3ccccc3NC[C@H]2N1Cc1cccnc1`, the inhibition was 3.74%.
On to `CN(C)CC1Oc2ccccc2OC1(O)c1ccccc1` (stereo not given), for which the inhibition is 55.9% (active).
The result for `CCOC(=O)[C@]12Cc3cc(OC)ccc3[C@H]1N(C(C)C)C(=O)c1ccccc12` reads 16.8%.
Next, `COc1ccc(C#Cc2ccc([C@H]3[C@H](CO)N4CCCCN(C(=O)Cc5ccccc5)C[C@@H]34)cc2)cc1`: -12.7%; `C[C@]12CCC3C(CC[C@H]4C[C@@H](O)CC[C@]34C)C1CC[C@@H]2O` (stereo not given in full): -5.07%.
Next, `COc1cc(OC)cc(C(=O)NCCN2CCC3(CC2)C(=O)NCN3c2ccccc2)c1`: -1.8%; `CCOC(=O)[C@]12Cc3ccccc3[C@H]1N(C1CCCCC1)C(=O)c1cc(OC)ccc12`: 56.3% (active).
Turning to `CCN(CC)C(=O)[C@@H]1C=C2c3cccc4[nH]c(Br)c(c34)C[C@H]2N(C)C1`, the inhibition is -3.36%.
Next, `CCC(C)NC1(c2ccccc2)CCCCC1` (stereo not given): -1.85%; `O=C1NC(=O)N(Cc2ccco2)C(=O)/C1=C\c1ccc(-c2ccc(F)cc2)o1`: 20%.
Next, `COc1cccc(-c2nc3ccc(N4CCN(C)CC4)cc3[nH]2)c1`: 54% (active); `Cc1nc2ccc(N3CCN(C)CC3)cc2nc1C`: 1.28%.
The result for `CC(=O)NCC1=C(c2ccc3ccccc3c2)C[C@@H]2CC[C@H]1N2Cc1ccco1` reads 9.45%.
With `COC(=O)[C@H]1[C@H](CO)[C@H]2Cn3c(ccc(-c4cccc(F)c4)c3=O)[C@@H]1N2Cc1ccccc1`, the inhibition was -28.1%.
The result for `C[C@H]1CN([C@@H](C)CO)C(=O)CCCn2nncc2CO[C@H]1CN(C)C(=O)Oc1cccc2ccccc12` reads -6.63% and -4.29% and 4.35%.
Regarding `O=C(O)COc1ccccc1/C=C1\C(=O)NC(=O)N(CCC2=CCCCC2)C1=O`, the inhibition was 2.19%.
